# Key:
# Assay in all cases: DAPPL (digital affinity profiling via proximity ligation, sequencing); 10 mM Tris-HCl pH 7.5, 50 mM NaCl, 1 mM DTT, 4% glycerol, room temperature, 30 min; GST-TFs on glutathione beads, 16-mer random dsDNA library, 0.1% formaldehyde crosslink after washing; high values mean tight binding
# Conditions in all cases: protein: recombinant; tags: N-terminal GST; dsDNA, one strand shown
# [1] = molecular target: T1, ERG (Homo sapiens, UniProt P11308 1-479)
# T1 sequence: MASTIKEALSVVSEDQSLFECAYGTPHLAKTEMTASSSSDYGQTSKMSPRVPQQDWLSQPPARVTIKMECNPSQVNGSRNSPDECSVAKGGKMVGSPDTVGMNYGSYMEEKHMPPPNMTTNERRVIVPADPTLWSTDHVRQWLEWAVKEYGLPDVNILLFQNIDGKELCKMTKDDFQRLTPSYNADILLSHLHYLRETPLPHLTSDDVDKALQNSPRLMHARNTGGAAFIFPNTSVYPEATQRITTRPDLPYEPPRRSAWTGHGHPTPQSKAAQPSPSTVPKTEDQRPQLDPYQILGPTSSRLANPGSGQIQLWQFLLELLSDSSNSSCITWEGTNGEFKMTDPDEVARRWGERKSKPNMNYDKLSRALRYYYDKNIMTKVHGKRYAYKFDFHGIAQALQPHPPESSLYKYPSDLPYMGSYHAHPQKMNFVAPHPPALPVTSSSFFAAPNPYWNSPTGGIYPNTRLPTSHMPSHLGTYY
# How it was run: (§1)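 Yeast served to express human transcription factors as GST fusions, which were then captured on glutathione beads and labelled with DNA barcodes. Pooled with a tag-only sample, they were incubated with 200 nmole of a 16-mer random double-stranded DNA library for 30 min at room temperature in Tris/NaCl/DTT/glycerol buffer, washed, crosslinked with 0.1% formaldehyde, ligated by proximity, amplified by PCR and sequenced. Dividing each hexamer's read frequency for a factor by its frequency for the tag-only sample gives the binding signal.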
# [2] = molecular target: ELF1 (Homo sapiens, UniProt P32519 1-619)
# Chain of ELF1 (P32519 whole entry): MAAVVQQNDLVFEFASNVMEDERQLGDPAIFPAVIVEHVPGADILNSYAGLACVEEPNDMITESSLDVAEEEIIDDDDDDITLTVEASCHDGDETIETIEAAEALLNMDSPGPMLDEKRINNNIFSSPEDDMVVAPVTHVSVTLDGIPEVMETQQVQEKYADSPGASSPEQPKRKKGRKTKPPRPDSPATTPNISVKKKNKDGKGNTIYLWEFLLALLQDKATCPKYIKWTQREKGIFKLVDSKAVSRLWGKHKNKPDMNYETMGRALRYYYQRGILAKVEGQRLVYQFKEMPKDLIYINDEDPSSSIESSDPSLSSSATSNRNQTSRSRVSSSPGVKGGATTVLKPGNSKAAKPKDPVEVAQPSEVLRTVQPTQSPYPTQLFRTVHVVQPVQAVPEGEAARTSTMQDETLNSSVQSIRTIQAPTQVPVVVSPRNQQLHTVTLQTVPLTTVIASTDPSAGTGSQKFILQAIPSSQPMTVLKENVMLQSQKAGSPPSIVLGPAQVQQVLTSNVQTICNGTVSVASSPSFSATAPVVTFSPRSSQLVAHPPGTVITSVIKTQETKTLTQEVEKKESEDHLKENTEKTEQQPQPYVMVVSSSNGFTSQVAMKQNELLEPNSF
# How it was run: as §1
# [3] = molecular target: T2, EHF (Homo sapiens, UniProt Q9NZC4 1-300)
# T2 sequence: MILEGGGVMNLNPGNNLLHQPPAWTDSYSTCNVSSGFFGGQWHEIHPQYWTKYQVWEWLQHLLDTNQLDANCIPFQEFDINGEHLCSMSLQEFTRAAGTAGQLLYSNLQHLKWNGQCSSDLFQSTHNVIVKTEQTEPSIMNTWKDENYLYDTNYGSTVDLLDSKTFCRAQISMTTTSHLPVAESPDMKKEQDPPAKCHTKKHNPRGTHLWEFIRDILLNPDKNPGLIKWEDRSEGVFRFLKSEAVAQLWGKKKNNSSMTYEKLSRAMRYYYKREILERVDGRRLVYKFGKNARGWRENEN
# How it was run: as §1
# [4] = molecular target: T3, ETV2 (Homo sapiens, UniProt O00321 1-342)
# T3 sequence: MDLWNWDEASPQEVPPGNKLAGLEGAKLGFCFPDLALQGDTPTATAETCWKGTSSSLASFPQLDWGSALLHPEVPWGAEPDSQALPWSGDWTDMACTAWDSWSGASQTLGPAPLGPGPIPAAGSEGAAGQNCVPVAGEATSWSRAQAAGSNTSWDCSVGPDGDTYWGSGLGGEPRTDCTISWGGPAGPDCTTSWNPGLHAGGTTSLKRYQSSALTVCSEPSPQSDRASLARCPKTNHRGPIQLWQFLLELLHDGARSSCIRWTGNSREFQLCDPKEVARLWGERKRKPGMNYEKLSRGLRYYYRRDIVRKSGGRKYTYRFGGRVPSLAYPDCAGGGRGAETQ
# How it was run: as §1
# [5] = molecular target: T4, ELF3 (Homo sapiens, UniProt P78545 1-371)
# T4 sequence: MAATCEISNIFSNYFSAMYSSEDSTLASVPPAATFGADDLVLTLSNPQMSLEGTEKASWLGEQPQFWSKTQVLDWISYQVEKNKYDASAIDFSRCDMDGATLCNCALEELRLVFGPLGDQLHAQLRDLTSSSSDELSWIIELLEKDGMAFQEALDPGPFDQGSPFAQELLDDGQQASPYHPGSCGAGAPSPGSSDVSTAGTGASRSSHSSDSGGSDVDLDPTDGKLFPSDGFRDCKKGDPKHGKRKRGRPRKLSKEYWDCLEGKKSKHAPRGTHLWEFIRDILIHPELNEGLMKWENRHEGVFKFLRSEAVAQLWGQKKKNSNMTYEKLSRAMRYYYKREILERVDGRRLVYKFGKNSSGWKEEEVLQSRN
# How it was run: as §1
# [6] = molecular target: ETV1 (Homo sapiens, UniProt P50549 1-477)
# Chain of ETV1 (P50549 whole entry): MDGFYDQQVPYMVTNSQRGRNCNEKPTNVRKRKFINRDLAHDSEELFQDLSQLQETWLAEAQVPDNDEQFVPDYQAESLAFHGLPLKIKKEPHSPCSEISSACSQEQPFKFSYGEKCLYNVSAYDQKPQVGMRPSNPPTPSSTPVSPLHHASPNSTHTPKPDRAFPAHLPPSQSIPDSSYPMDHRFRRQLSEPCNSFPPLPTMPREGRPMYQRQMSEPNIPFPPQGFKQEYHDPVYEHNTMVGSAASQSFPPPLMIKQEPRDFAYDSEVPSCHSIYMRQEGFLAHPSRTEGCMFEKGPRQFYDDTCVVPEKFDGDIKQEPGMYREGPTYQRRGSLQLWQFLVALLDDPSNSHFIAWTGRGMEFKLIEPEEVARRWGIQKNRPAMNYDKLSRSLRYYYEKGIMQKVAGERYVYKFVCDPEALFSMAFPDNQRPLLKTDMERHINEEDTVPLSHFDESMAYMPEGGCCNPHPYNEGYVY
# How it was run: as §1
# [7] = molecular target: T5, ETV7 (Homo sapiens, UniProt Q9Y603 1-341)
# T5 sequence: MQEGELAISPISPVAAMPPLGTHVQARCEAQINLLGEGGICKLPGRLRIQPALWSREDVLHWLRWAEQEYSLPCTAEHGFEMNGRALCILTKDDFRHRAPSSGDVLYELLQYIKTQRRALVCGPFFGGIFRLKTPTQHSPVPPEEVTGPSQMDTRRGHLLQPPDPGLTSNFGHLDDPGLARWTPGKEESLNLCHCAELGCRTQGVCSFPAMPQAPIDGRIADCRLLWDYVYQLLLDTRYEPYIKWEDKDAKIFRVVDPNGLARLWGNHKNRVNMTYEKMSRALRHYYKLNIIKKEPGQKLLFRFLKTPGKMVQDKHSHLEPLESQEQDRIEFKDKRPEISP
# How it was run: as §1
# [8] = molecular target: T6, ETV3 (Homo sapiens, UniProt P41162-2 1-143)
# T6 sequence: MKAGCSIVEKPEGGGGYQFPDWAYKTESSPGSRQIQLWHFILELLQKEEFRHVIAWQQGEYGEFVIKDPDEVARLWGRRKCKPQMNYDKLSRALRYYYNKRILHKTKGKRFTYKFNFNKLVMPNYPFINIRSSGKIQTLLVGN
# How it was run: as §1
# [9] = molecular target: ETV6 (Homo sapiens, UniProt P41212 1-452)
# Chain of ETV6 (P41212 whole entry): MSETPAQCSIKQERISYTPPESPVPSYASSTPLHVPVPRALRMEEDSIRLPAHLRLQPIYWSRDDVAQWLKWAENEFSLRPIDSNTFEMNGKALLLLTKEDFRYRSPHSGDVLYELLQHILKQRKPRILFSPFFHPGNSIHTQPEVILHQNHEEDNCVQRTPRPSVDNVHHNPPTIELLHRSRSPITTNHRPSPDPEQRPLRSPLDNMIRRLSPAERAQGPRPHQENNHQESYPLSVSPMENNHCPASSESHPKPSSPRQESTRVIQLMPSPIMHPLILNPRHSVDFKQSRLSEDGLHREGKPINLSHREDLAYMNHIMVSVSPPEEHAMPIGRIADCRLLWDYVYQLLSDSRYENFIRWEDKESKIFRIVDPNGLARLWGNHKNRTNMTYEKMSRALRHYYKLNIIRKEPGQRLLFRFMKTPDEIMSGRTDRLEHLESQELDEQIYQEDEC
# How it was run: as §1
# [10] = molecular target: T7, GABPA (Homo sapiens, UniProt Q06546 1-454)
# T7 sequence: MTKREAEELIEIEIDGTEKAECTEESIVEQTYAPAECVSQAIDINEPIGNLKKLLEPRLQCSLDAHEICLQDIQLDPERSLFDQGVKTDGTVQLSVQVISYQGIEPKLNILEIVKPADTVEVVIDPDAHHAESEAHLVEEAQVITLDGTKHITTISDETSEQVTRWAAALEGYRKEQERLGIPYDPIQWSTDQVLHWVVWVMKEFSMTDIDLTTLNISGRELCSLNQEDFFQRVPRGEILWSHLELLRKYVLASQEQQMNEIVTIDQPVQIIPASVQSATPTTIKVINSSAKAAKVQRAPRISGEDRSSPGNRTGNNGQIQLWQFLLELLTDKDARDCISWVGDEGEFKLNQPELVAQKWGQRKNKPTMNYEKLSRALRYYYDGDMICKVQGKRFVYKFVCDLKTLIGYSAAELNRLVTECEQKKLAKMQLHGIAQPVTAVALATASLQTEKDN
# How it was run: as §1
# [11] = molecular target: T8, ERF (Homo sapiens, UniProt P50548 1-548)
# T8 sequence: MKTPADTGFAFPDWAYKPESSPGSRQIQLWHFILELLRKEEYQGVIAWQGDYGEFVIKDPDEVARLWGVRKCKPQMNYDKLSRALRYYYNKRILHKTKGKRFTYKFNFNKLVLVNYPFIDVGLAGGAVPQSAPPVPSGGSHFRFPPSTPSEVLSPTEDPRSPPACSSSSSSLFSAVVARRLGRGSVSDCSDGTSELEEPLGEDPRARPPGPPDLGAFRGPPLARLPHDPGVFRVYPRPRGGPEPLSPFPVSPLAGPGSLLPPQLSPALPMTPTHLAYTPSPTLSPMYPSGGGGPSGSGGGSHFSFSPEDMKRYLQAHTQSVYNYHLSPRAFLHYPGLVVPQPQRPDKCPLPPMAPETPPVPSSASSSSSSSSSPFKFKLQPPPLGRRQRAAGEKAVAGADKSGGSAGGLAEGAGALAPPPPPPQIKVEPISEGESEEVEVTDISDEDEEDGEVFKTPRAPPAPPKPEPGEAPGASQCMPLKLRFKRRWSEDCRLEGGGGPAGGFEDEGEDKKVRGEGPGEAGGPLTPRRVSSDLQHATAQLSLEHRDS
# How it was run: as §1
# [12] = molecular target: T9, SPIC (Homo sapiens, UniProt Q8N5J4 1-248)
# T9 sequence: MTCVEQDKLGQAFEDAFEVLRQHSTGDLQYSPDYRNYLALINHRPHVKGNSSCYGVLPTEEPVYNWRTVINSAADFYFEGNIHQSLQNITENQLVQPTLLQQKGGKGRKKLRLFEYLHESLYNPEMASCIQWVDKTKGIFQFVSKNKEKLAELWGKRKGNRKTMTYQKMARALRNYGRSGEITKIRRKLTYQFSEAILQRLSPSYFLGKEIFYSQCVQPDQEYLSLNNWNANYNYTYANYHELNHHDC
# How it was run: as §1
sequence,measurement,setting,value
GAAACC,binding signal,[1],"1.05 fold enrichment (6-mer frequency, TF over GST control)"
same,binding signal,[2],"1.04 fold enrichment (6-mer frequency, TF over GST control)"
same,binding signal,[3],"1.04 fold enrichment (6-mer frequency, TF over GST control)"
same,binding signal,[4],"1.06 fold enrichment (6-mer frequency, TF over GST control)"
same,binding signal,[5],"1.03 fold enrichment (6-mer frequency, TF over GST control)"
same,binding signal,[6],"1.02 fold enrichment (6-mer frequency, TF over GST control)"
same,binding signal,[7],"1.04 fold enrichment (6-mer frequency, TF over GST control)"
same,binding signal,[8],"1.02 fold enrichment (6-mer frequency, TF over GST control)"
same,binding signal,[9],"1.08 fold enrichment (6-mer frequency, TF over GST control)"
CATAGC,binding signal,[10],"1.02 fold enrichment (6-mer frequency, TF over GST control)"
same,binding signal,[2],"1.02 fold enrichment (6-mer frequency, TF over GST control)"
same,binding signal,[3],"1.01 fold enrichment (6-mer frequency, TF over GST control)"
same,binding signal,[4],"1.06 fold enrichment (6-mer frequency, TF over GST control)"
same,binding signal,[5],"1.1 fold enrichment (6-mer frequency, TF over GST control)"
same,binding signal,[6],"1.02 fold enrichment (6-mer frequency, TF over GST control)"
same,binding signal,[11],"1.07 fold enrichment (6-mer frequency, TF over GST control)"
same,binding signal,[9],"1.02 fold enrichment (6-mer frequency, TF over GST control)"
CGGCAA,binding signal,[9],"1.02 fold enrichment (6-mer frequency, TF over GST control)"
AGTACC,binding signal,[4],"1.03 fold enrichment (6-mer frequency, TF over GST control)"
same,binding signal,[9],"1.04 fold enrichment (6-mer frequency, TF over GST control)"
CTGTAG,binding signal,[10],"1.03 fold enrichment (6-mer frequency, TF over GST control)"
same,binding signal,[12],"1.08 fold enrichment (6-mer frequency, TF over GST control)"
same,binding signal,[11],"1.02 fold enrichment (6-mer frequency, TF over GST control)"

# — PMC7862700, “An all-to-all approach to the identification of sequence-specific readers for epigenetic DNA modifications on cytosine”
